# PubChem BioAssay
# Experiment: MRP1 drug-resistance reversers in H69AR cells – cell-based, doxorubicin co-treatment, pilot screen (AID 601)
# Conditions: H69AR cells + 2 uM doxorubicin, CellTiter-Glo, 72 h; measured here: viability with 2 uM doxorubicin; at 10 µM; stronger effect = lower value
row,Compound,viability
1,Cc1cc2c(c(=O)o1)C(Cc1ccccc1)C(C#N)=C(N)O2 (stereo not given),77.2%
2,O=C(C1CC1)N1CCC(c2nc(-c3ccc(S(=O)(=O)NCC4CCCO4)cc3)no2)CC1 (stereo not given),99.9%
3,N#Cc1c(NC(=O)CSc2nc(N)cc(=O)[nH]2)sc2c1CCCCCC2,86.1%
4,O=C(NCCCNC1CCCCC1)c1ccc(/C=N/O)nc1,98.6%
5,CCOC(=O)CNC(=O)CSc1ncnc2c1cnn2Cc1ccccc1,90.1%
6,CCn1nc(CC(=O)Nc2nnc(CC(=O)N3CCCCC3)s2)c2ccccc2c1=O,92.7%
7,C/C(N)=C(/C#N)C(=O)COC(=O)c1cc(C)n(-c2ccc(F)cc2)c1C,98.2%
8,COc1cc(CNc2ccc(N3CCOCC3)c(C(=O)O)c2)ccc1OCC(N)=O,99.1%
9,Cc1oc(C(=O)O)cc1CSCc1cc(C(=O)O)c(C)o1,102%
10,c1ccc(CN2C3=NCCCN3c3ccccc32)cc1,83%
11,COc1ccc(OC)c(NC(=O)CSc2nc3ccccc3c(=O)n2CCNC(C)=O)c1,16.6%
12,Cc1cccc(CS(=O)(=O)Cc2ccc(C(=O)NCC3CCCO3)o2)c1 (stereo not given),103%
13,COc1ccccc1N1CCN(C(=O)c2oc3cc(C)c(C)cc3c2C)CC1,94.9%
14,COc1cccc(NC(=O)COC(=O)c2ccco2)c1,81.1%
15,COCCNC(=O)c1c(N)n(CCC2=CCCCC2)c2nc3ccccc3nc12,78.2%
16,Cc1ccccc1C(=O)Nc1c(C(=O)N2CCCC2)cnn1-c1ccccc1,82%
17,O=C(Cn1cnc2c(nnn2Cc2ccc(Cl)cc2)c1=O)NCC1CCCO1 (stereo not given),94.7%
18,Cc1nc2ncnn2c(N2CCC(C(=O)NC3CCCC3)CC2)c1Cc1ccccc1,35.8%
19,COCCn1nnnc1C(C(C)C)N1CCN(C(=O)c2ccco2)CC1 (stereo not given),98.2%
20,CCOc1cc(-c2nc3ccccn3c2NCC2CCCO2)ccc1O (stereo not given),35.6%

row,Compound,viability
1,O=C(Nc1ccccc1N1CCN(C(=O)c2ccc(Cl)cc2)CC1)c1cc2ccccc2o1,62.6%
2,O=C(CCC(=O)N(c1cccc(F)c1)C(C(=O)NC1CCCC1)c1ccncc1)Nc1cccnc1 (stereo not given),95.8%
3,COc1ccc(S(=O)(=O)N2CCSC2c2ccccc2)cc1 (stereo not given),90.7%
4,CCCOC(=O)C1[C@H]2C(=O)N(CCCOC)C[C@]23C=C[C@H]1O3 (stereo not given in full),100%
5,COc1cc2c(cc1OC)C(C)N(C(=O)c1cc3n(n1)C(C(F)(F)F)CC(c1ccco1)N3)CC2 (stereo not given),89.3%
6,Cc1ccc(NC(=O)N2CCC(c3nc4c(nnn4Cc4cccc(Cl)c4)c(=O)[nH]3)CC2)cc1,65.6%
7,Cc1nc(NCCNC(=O)c2ccco2)c2c(C)c(C)sc2n1,84.3%
8,Cc1c(NC(=O)CSc2nnc3sc4ccccc4n23)c(=O)n(-c2ccccc2)n1C,89.6%
9,COc1ccc(-c2nnc3sc(-c4c(OC)cccc4OC)nn23)cc1,83.2%
10,COC(=O)c1ccccc1NC(=O)CSc1nnc(-c2ccncc2)o1,92.4%
11,COc1ccc(Cl)cc1NC(=O)c1oc(C)nc1C,92.3%
12,CCOC(=O)CC(=O)Nc1c(C)cc(C)cc1C,91.8%
13,O=S(=O)(c1ccccc1)c1nc(-c2ccco2)oc1NCCCN1CCOCC1,96.8%
14,O=C(COC(=O)c1ccc(S(=O)(=O)Nc2ccccc2)cc1)NCCN1C(=O)CSC1=O,86%
15,Cc1cc(C)c(-c2cc(C(=O)Nc3c(C)n(C)n(-c4ccccc4)c3=O)[nH]n2)c(O)c1,100%
16,COc1ccc(-c2nnc(SCC(=O)N3CCCCC3)o2)cc1OC,92.1%
17,Cc1cc(Br)ccc1NC(=O)CCN1C(=O)c2ccncc2C1=O,91.7%
18,CC1=C(C(=O)N2CCCCC2)C2(CCC(C)CC2)OC1=O (stereo not given),81.3%
19,CCCN(CCC)S(=O)(=O)c1ccc(C(=O)Nc2nnc(-c3cccc(OC)c3)o2)cc1,22.3%
20,CC(C)(C)c1cc(CCC(=O)N2CCNCC2)c(C(C)(C)C)cc1O,90.3%
